“And” between values parts separate entries of the source, which are not always exact repeats. Equal entries are not always repeated. About 83,000 compounds went through this panel and 20% of them were active in at least one assay; those are over-represented in the sample as a whole.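 Percent growth is the endpoint: 0 to 100 indicates growth inhibition (40 means 60% inhibition), 0 means no net growth, and negative values indicate cell death.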 The source made the active and inactive calls. How the source made its calls: active means growth percent below 10; inactive means the rest.
How the values were obtained:
Assay in all cases: NCI-60 one-dose screen, 48 h (100 = growth as untreated, 0 = no growth, -100 = all killed)
Settings in all cases: 10 µM unless noted
BT-549 breast = test system: BT-549 breast
MDA-MB-435 melanoma = test system: MDA-MB-435 melanoma
SW-620 colon = test system: SW-620 colon
MCF7 breast = test system: MCF7 breast
HCT-116 colon = test system: HCT-116 colon
HCC-2998 colon = test system: HCC-2998 colon
KM12 colon = test system: KM12 colon

Measured: growth

Cc1cc2ccccc2cn1
inactive: BT-549 breast 106% and 105% | MDA-MB-435 melanoma 101% and 106% | SW-620 colon 104% and 116% | MCF7 breast 98.5% and 101% | HCT-116 colon 99% and 108% | HCC-2998 colon 112% and 118% | KM12 colon 106% and 108%

c1ccc(-c2nc3ccccc3s2)cc1
inactive: BT-549 breast 96.8% | MDA-MB-435 melanoma 110% | SW-620 colon 93.6% | MCF7 breast 80.3% | HCT-116 colon 97.3% | HCC-2998 colon 97.2% | KM12 colon 95.4%

O=C(CO)C(O)C(O)C(O)C(O)CO (stereo not given)
inactive: BT-549 breast 111% and 117% | MDA-MB-435 melanoma 110% and 107% | SW-620 colon 105% and 100% | MCF7 breast 101% and 102% | HCT-116 colon 99.7% and 97.4% | HCC-2998 colon 109% and 119% | KM12 colon 106% and 105%

ClCCOCCOc1ccc(C2CCCCC2)cc1
inactive: BT-549 breast 95% | MDA-MB-435 melanoma 99.5% | SW-620 colon 110% | MCF7 breast 102% | HCT-116 colon 99.5% | HCC-2998 colon 106% | KM12 colon 110%

CC(=O)NCC(=O)c1ccc([N+](=O)[O-])cc1
inactive: BT-549 breast 107% | MDA-MB-435 melanoma 104% | SW-620 colon 99.5% | MCF7 breast 96.5% | HCT-116 colon 106% | HCC-2998 colon 109% | KM12 colon 103%

Brc1ccc(SSc2ccc(Br)cc2)cc1
inactive: BT-549 breast 29.4% | MDA-MB-435 melanoma 82.6% | SW-620 colon 84.2% | MCF7 breast 59.7% | HCT-116 colon 56.6% | HCC-2998 colon 93.5% | KM12 colon 57.4%

CCCCOc1ccc(Nc2cc(Cl)ccc2C(=O)O)cn1
inactive: BT-549 breast 101% and 100% | MDA-MB-435 melanoma 105% and 107% | SW-620 colon 103% and 101% | MCF7 breast 99.5% and 107% | HCT-116 colon 93.7% and 92.4% | HCC-2998 colon 95.4% | KM12 colon 118% and 103%

CC1=C/C(O)CC(=O)Cc2nc(co2)C(=O)N2CCC=C2C(=O)OC(C(C)C)C(C)/C=C\C(=O)NC/C=C\1 (stereo not given)
inactive: MDA-MB-435 melanoma 81.2% | SW-620 colon 59.9% | MCF7 breast 71.8% | HCT-116 colon 34.3% | HCC-2998 colon 118% | KM12 colon 95.1%

O=C1C=C(Nc2ccccc2)c2ccccc2C1=O
-88% (active) and 99% (inactive): MDA-MB-435 melanoma
6.58% (active) and 92.8% (inactive): HCT-116 colon
inactive: BT-549 breast 84.3% and 100% | SW-620 colon 31.5% and 94% | MCF7 breast 12.9% and 78.4% | HCC-2998 colon 54.3% and 90.5% | KM12 colon 65.6% and 84.4%

CC1CCC2(OC1)OC1CC3C4CC=C5CC(O)CCC5(C)C4CCC3(C)C1C2C (stereo not given)
inactive: BT-549 breast 130% | MDA-MB-435 melanoma 116% | SW-620 colon 106% | MCF7 breast 105% | HCT-116 colon 92.2% | HCC-2998 colon 112% | KM12 colon 104%

CC(C)(O)C(=O)O
inactive: BT-549 breast 103% | MDA-MB-435 melanoma 107% | SW-620 colon 110% | MCF7 breast 93.8% | HCT-116 colon 100% | HCC-2998 colon 119% | KM12 colon 107%

OCC1OC(O)C(O)C(O)C1O (stereo not given)
inactive: BT-549 breast 110% | MDA-MB-435 melanoma 113% | SW-620 colon 96.9% | MCF7 breast 82.6% | HCT-116 colon 104% | HCC-2998 colon 94% | KM12 colon 128%

O=C(O)CCCl
inactive: BT-549 breast 113% | MDA-MB-435 melanoma 109% | SW-620 colon 105% | MCF7 breast 97.5% | HCT-116 colon 94.8% | HCC-2998 colon 104% | KM12 colon 106%

CN1CNC(=O)NC1
inactive: BT-549 breast 97.8% and 112% | MDA-MB-435 melanoma 106% and 115% | SW-620 colon 105% and 104% | MCF7 breast 109% and 96.4% | HCT-116 colon 105% | HCC-2998 colon 113% and 102% | KM12 colon 117% and 105%

OCCN1CCCCCCC1
inactive: BT-549 breast 98.2% | MDA-MB-435 melanoma 98.4% | SW-620 colon 108% | MCF7 breast 99% | HCT-116 colon 97.1% | HCC-2998 colon 100% | KM12 colon 110%

C#CCOC(=O)Nc1ccccc1
inactive: BT-549 breast 106% | MDA-MB-435 melanoma 98.8% | SW-620 colon 105% | MCF7 breast 87.4% | HCT-116 colon 105% | HCC-2998 colon 100% | KM12 colon 110%

c1ccc2c(c1)OC1OC2Oc2ccccc21
inactive: BT-549 breast 93.2% | MDA-MB-435 melanoma 115% | SW-620 colon 96.9% | MCF7 breast 107% | HCT-116 colon 113% | HCC-2998 colon 105% | KM12 colon 87.3%

Fc1ccc([I+]c2ccc(F)cc2)cc1
inactive: BT-549 breast 67% | MDA-MB-435 melanoma 75% | SW-620 colon 55.9% | MCF7 breast 48.2% | HCT-116 colon 32.9% | HCC-2998 colon 71.7% | KM12 colon 54.5%

CCN(CCNS(C)(=O)=O)c1ccc(N)c(C)c1
21.6% (inactive) and -27.2% (active): SW-620 colon
-52.9% (active) and 43.1% (inactive): HCT-116 colon
inactive: BT-549 breast 73.8% and 102% | MDA-MB-435 melanoma 28.9% and 76.5% | MCF7 breast 20.6% and 72.8% | HCC-2998 colon 103% and 102% | KM12 colon 103%

N#CC(C#N)N=Nc1cc(Cl)ccc1Cl
inactive: BT-549 breast 101% | SW-620 colon 104% | MCF7 breast 93.7% | HCT-116 colon 97.2% | HCC-2998 colon 104% | KM12 colon 103%

CC(C)NCC(O)c1ccc(O)c(O)c1 (stereo not given)
inactive: BT-549 breast 84.7% and 79.9% and 84% | MDA-MB-435 melanoma 104% and 105% and 101% | SW-620 colon 104% and 107% and 93% | MCF7 breast 100% and 85.1% and 109% | HCT-116 colon 100% and 93.3% and 71.7% | HCC-2998 colon 105% and 117% and 108% | KM12 colon 106% and 105%

CCCCCCCCCCCCCCCCC(C(=O)O)C(O)(CC(=O)O)C(=O)O (stereo not given)
102% (inactive) and -33.7% (active): MDA-MB-435 melanoma
95.7% (inactive) and -2.93% (active): MCF7 breast
101% (inactive) and -23.5% (active): SW-620 colon
105% (inactive) and -34.4% (active): KM12 colon
103% (inactive) and -46.4% (active): BT-549 breast
105% (inactive) and -35.5% (active): HCT-116 colon
inactive: HCC-2998 colon 96.9%

O=C(Cc1ccccc1)c1ccc(O)c(Cl)c1
inactive: BT-549 breast 45.3% | MDA-MB-435 melanoma 41.3% | SW-620 colon 22.1% | MCF7 breast 20.4% | HCT-116 colon 27% | HCC-2998 colon 43.4% | KM12 colon 51.4%

COc1ccc(C(=O)CC(c2ccccc2)C(C#N)c2ccccc2)cc1 (stereo not given)
inactive: MDA-MB-435 melanoma 78.9% | SW-620 colon 91.1% | MCF7 breast 93.4% | HCT-116 colon 91.2% | HCC-2998 colon 99.1% | KM12 colon 79.9%

— PubChem BioAssay (NCI)
